Assay results as given in PubChem BioAssay AID1159524 (National Center for Advancing Translational Sciences (NCATS), 2015).
The campaign covered roughly 410,000 compounds. About 5,100 (1.2%) were called active. Inconclusive results (about 8%) are left out. This is one part of a sample in which actives are shown more often than they occur. Calls follow the shape of the full dose curve; tested in HEK293T cells.

assay: High Throughput Screening for Foot and Mouth Disease Virus Antivirals; conditions: FMDV antiviral cell-based qHTS; series mostly up to 57.9 µM; activity change, negative = inhibition: at the top concentration; also: read-out not given here; nearly all actives have a fitted effect of over 45% in size
% is scaled to controls: 0 for no effect and ±100 for the full control effect; potency is read from the fitted curve at half-maximal effect.

Structure (SMILES) | Potency | activity change, negative = inhibition
Cc1cccc(-n2c(SCC(N)=O)nc3c(c2=O)C2(CCCCC2)Cc2ccccc2-3)c1 | 14.1 µM (active) | 
O=c1c(CCc2ccccc2)nc2cncnc2n1C1CC1 |  | -0.104% (inactive)
CCCCN(CC)CCCNC(=O)CS(=O)(=O)Cc1nc(-c2cccc(OC)c2)oc1C |  | -3.14% (inactive)
Cc1ccc(S(=O)(=O)N2CCC(C(=O)Nc3cc(C)ccc3C)CC2)cc1 |  | -22.2% (inactive)
COc1cccc(-c2nc3ccc(N4CCN(C)CC4)cc3[nH]2)c1 | 14.1 µM (active) | 
Cc1cnc(C)c(-c2cc(F)c3c(c2)CC(CNC(=O)c2cccc(Cn4cccn4)c2)O3)n1 (stereo not drawn) |  | -15.7% (inactive)
CCN(CC)CCOC(=O)c1cc2cc(COC)ccc2o1 |  | -7.56% (inactive)
COc1cc(SC)ccc1C(=O)Nc1nc(C)cs1 | 3.16 µM (active) | 
c1cncc(-c2nc(N3CCNCC3)c3ccccc3n2)c1 |  | -4.3% (inactive)
Cc1cc(C(=O)COc2ccccc2[N+](=O)[O-])c(C)n1-c1cccc(S(=O)(=O)N2CCOCC2)c1 | 12.6 µM (active) | 
O=C(Nc1ccccc1Cl)N1CCC(CN2CCCC2)CC1 |  | -5.25% (inactive)
CN(CC(=O)Nc1cccc(C(F)(F)F)c1)S(=O)(=O)c1cccs1 |  | -0.475% (inactive)
Cc1cnc(C(=O)N2CCOc3ccc(CN4CCCC(C(=O)c5cccnc5)C4)cc3C2)[nH]1 (stereo not drawn) |  | -28.1% (inactive)
Cc1c(O)cc(O)c2c(=O)c(-c3ccc(O)cc3)coc12 |  | 3.52% (inactive)
Cc1sc2ncnc(SCC(=O)Nc3ccc(CN4CCCC4)cc3)c2c1C |  | -22.6% (inactive)
CCN1CCN(c2ncc3c(n2)CC(c2ccccc2O)CC3=O)CC1 (stereo not drawn) |  | -14.9% (inactive)
COc1ccc(CCNC(=O)c2ccc3c(c2)sc2nc(-c4ccc(C)cc4)cn23)cc1OC |  | -8.99% (inactive)
CCCCn1c(SCc2ncc(-c3ccccc3)o2)nc2cc(S(N)(=O)=O)ccc21 | 28.2 µM (active) | 
COc1ccc2[nH]cc(CCNc3ncnc4ccc(-c5ccccc5CN(C)C)cc34)c2c1 |  | -2.17% (inactive)
COc1ccccc1CNc1cc(-c2ccccc2CN(C)C)ncn1 |  | -23.5% (inactive)
Cc1nc2cnc(Nc3ccccc3)nc2n(Cc2ccc(F)cc2)c1=O |  | -2.58% (inactive)
CCOC(=O)[C@]12Cc3ccccc3[C@H]1N(C1CCCCC1)C(=O)c1cc(OC)ccc12 | 10 µM (active) | 
C=C1O[C@@](CO)(n2cnc3c(N)ncnc32)[C@H](O)[C@@H]1O |  | 3.35% [at 97.4 µM] (inactive)
CN1CCCC1CCO[C@@](C)(c1ccccc1)c1ccc(Cl)cc1 (stereo partly drawn) |  | -12.3% (inactive)

Structure (SMILES) | Potency | activity change, negative = inhibition
Cc1ccc(-n2ncc3c(=O)n(Cc4cccc(C(F)(F)F)c4)cnc32)cc1C |  | -4.06% (inactive)
Cc1ccc(-c2nnc(SCc3ccccc3C)o2)cc1 |  | 66.9% (inactive)
CCOC(=O)c1[nH]c(C)c(CCC(=O)N2CCN(c3ccccc3)CC2)c1C |  | -19.3% (inactive)
C[C@@H]1CN(Cc2ccc3c(c2)CN(Cc2ccc(Oc4ncccn4)cc2)CCO3)C[C@H](C)O1 |  | -3.92% (inactive)
C[C@@H]1C[C@@H]2O[C@H]2/C=C\C=C\C(=O)Cc2c(Cl)c(O)cc(O)c2C(=O)O1 | 0.1 µM (active) | 
CC1CCN(S(=O)(=O)c2ccc3c(ccn3CCC(=O)NCc3ccc(N(C)C)cc3)c2)CC1 |  | 1.71% (inactive)
COC(=O)[C@@H]1C[C@H](NC(=O)c2ccccc2C(F)(F)F)CN1Cc1cccc(O)c1 |  | -13.1% (inactive)
CCOC(=O)c1c(NC(=O)CCl)sc(C(=O)N(CC)CC)c1C | 20 µM (active) | 
CCc1ccc(CNC(=O)c2ccc(CS(=O)c3ccc(Br)cc3)o2)cc1 (stereo not drawn) |  | 2.27% (inactive)
NS(=O)(=O)c1ccc(NC(=O)COc2ccc(S(=O)(=O)NC3CCCCC3)cc2)cc1 |  | 31.4% (inactive)
COc1ccc(CNc2ncnc3ccc(-c4cccnc4)cc23)c(OC)c1 |  | -28.8% (inactive)
CCc1ccc(-n2nnc(-c3nc(-c4ccccc4)no3)c2C)cc1 |  | 27.4% (inactive)
Cc1cccc(-n2ncc(C(=O)N3CCN(c4ccc(Cl)cc4)CC3)c2C2CCN(C(=O)OC(C)(C)C)CC2)c1 |  | -12.8% (inactive)
COCC(=O)N1CCC2(CCCN(c3ccccc3)C2)CC1 |  | 2.27% (inactive)
CSCCC(NS(=O)(=O)c1ccc(C)cc1)C(=O)NCCc1c[nH]c2ccccc12 (stereo not drawn) |  | 24.8% (inactive)
COc1ccc2c(c1)CCc1c(C(=O)Nc3cc(C)ccc3O)noc1-2 |  | 21.7% (inactive)
Cn1cc(-c2nc3cnc(N4CCNCC4)nc3n(CCC#N)c2=O)c2ccccc21 |  | -2.62% (inactive)
Clc1ccc([C@@H]2C[C@H]3CC[C@@H]2N3)cn1 |  | -11.7% (inactive)
CCCn1ccc2c(OCC(=O)NCc3ccc(F)cc3)cccc2c1=O |  | 0% (inactive)
COc1cccc(C(=O)Nc2ccc(-c3cc(C(F)(F)F)nn3-c3ccccc3)cc2)c1 | 12.6 µM (active) | 
Cc1nc(/N=C(\N)NC(=O)NC2CCCCC2)nc2ccccc12 | 31.6 µM (active) | 
Cc1ccc(COC(=O)CN2C(=O)NC3(CCCC3)C2=O)cc1 |  | 1.27% (inactive)
CCC1CN(CCNC(=O)c2cccc(C)n2)Cc2cc(OC)ccc2O1 (stereo not drawn) |  | -4.29% (inactive)
N#Cc1cccc(-c2ccc3ncnc(NCc4cccs4)c3c2)c1 |  | -17.2% (inactive)
